# Hits are enriched below; roughly 2.4% of the tested compounds scored in any of these assays.
# RTF Ca sens inh: cardiac RTF calcium desensitization; actives 0.12% (n = 340,000); inhibition, % at 7.15 µM; P19429+P45379; IANBD-labeled cardiac RTF, Ca2+ fluorescence;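 active means inhibition above the mean inhibition of all tested compounds plus 3 SD, cut at about 17% in these data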;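 further: assay run at fixed EC70 calcium of 1.6 mM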
# RTF Ca sens act: cardiac RTF calcium sensitization | P19429+P45379 | IANBD-labeled TnC RTF fluorescence at EC20 calcium; 0% EC20 calcium, 100% full calcium | activation, % at 7.2 µM | actives 0.24% (n = 340,000) | AID 493008;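 active means activation above the mean over all tested compounds plus 3 SD, cut at about 30% in these data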;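 further: rise in fluorescence read as greater calcium sensitivity of cardiac thin filaments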
# TMEM16A inh: mouse TMEM16A channel inhibition, primary screen; Q8BHY3; HEK293 TMEM16A/YFP iodide influx fluorescence, ionomycin; normalized B-score (activity score, 25-100; higher = stronger inhibition) at 10 µM; actives 1.2% (n = 310,000);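 active means ratio plate-corrected score three or more library SD toward inhibition, starting fluorescence score within five deviations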;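 further: score derived from kinetic fluorescence span divided by baseline fluorescence per well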
# CRFBP-R2 agonist: agonists of human CRF-binding protein/CRF-R2 receptor complex; HEK293 CRF-R2/CRF-BP, calcium dye fluorescence (FLIPR); percent of saturating CRF peptide response; activation, % at 13.2 µM; actives 0.46% (n = 350,000); AID 588473;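 active means activation of at least 50%, plus an integration ratio under a set limit after plate pattern correction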;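 further: plate controls were neutral control wells without compound for no effect and CRF at EC100 for full effect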
# CRFBP-R2 block: CRF-BP/CRF-R2 complex antagonism; HEK293 CRF-R2/CRF-BP, CRF-induced calcium fluorescence; inhibition, % at 11.8 µM; actives 0.59% (n = 350,000);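 active means inhibition of the ligand-induced calcium signal above about 50% at the single tested concentration, limit read from the data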
# TMEM16A act: mouse TMEM16A channel activation, primary screen; AID 623877; HEK293 TMEM16A/YFP-H148Q/I152L, iodide quench fluorescence; stronger effect = lower value; B-score at 10 µM; actives 0.3% (n = 340,000);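 active means fluorescence-ratio B-score plate-corrected deviation score at least 3 library SD below zero, with starting fluorescence score within 5 deviations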;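 further: channel opened by trigger with iodide after compound preincubation; score built on the fluorescence ratio of max minus min over baseline; more negative score means more quench and so TMEM16A activation or potentiation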
# TMEM16A reconf: reconfirmed blocker of mouse TMEM16A calcium-activated chloride channel; AID 652189; shares compounds with TMEM16A inh; inhibition, % at 10 µM; HEK293 TMEM16A/YFP-H148Q, iodide quench fluorescence; ionomycin added to raise cell calcium; actives 39% (n = 2,300);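 active means mean duplicate percent inhibition, scaled so buffer wells are 0 and the reference blocker 100, over three buffer SD above buffer mean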
# TMEM16A Ca cntr: calcium mobilization counter-screen hit for TMEM16A inhibitor series | shares compounds with TMEM16A inh | TMEM16A/YFP HEK293, Fluo4 calcium mobilization | calcium response (% of ionomycin), % at 10 µM | actives 2% (n = 2,300) | AID 652231;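 active means duplicate-averaged calcium signal over 20% of the ionomycin maximum, relative to buffer baseline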;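 further: each well's signal is peak minus trough fluorescence divided by its pre-addition baseline; 0% = buffer wells and 100% = ionomycin wells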
# YFP-HEK293 quench: counter-screen for TMEM16A inhibitors: effect in parental YFP-HEK293 cells; iodide YFP quench, ionomycin; shares compounds with TMEM16A inh; 2,300 tested, under 10 active; YFP ratio F(max-min)/F0 at 10 µM;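 active means yellow fluorescent protein signal ratio exceeding the buffer control mean by over 5 SD of those controls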;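 further: ratio is mean of duplicate wells from kinetic YFP trace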
# ClC-1 rat inh: rat ClC-1 inhibition, TMEM16A specificity screen; shares compounds with TMEM16A inh; CHO ClC-1-YFP, iodide influx fluorescence quench; iodide control reads 0, buffer control 100; ratio percent, % at 10 µM; 2,300 tested, under 10 active; AID 652236;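 active means duplicate-mean ratio percent above the mean of iodide-only control wells, which defines zero, plus 5 of their SD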;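 further: higher percent means stronger block of ClC-1 iodide influx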
# The depositor's hits bear a star; i = inactive; . = no result shown.
SMILES,RTF Ca sens inh,RTF Ca sens act,TMEM16A inh,CRFBP-R2 agonist,CRFBP-R2 block,TMEM16A act,TMEM16A reconf,TMEM16A Ca cntr,YFP-HEK293 quench,ClC-1 rat inh
COC(=O)CCc1cccc(CCC(=O)OC)c1,0,-5,25*,-1,12,i,i,i,-0.97,-8
CCCCCn1c(=O)c(F)cn(Cc2ccc(OC)c([N+](=O)[O-])c2)c1=O,5,2,i,0,6,i,.,.,.,.
CC(=O)Nc1ccc(C(=O)OCC(=O)Nc2c(F)cccc2F)cc1,-6,5,i,3,0,i,.,.,.,.
COc1ccccc1NC(=O)/C(C#N)=C/c1ccncc1,-4,-3,i,-2,11,i,.,.,.,.
C/C=C(/C)C(=O)O[C@@H]1c2c(ccc3ccc(=O)oc23)OC(C)(C)[C@@H]1OC(=O)/C(C)=C\C,-1,-3,100*,1,19,i,23%*,i,-1.1,-8
CCC(=O)Nc1nc(-c2ccc3c(c2)CC(C)N3S(C)(=O)=O)cs1 (configuration not stated),0,-6,i,-1,20,i,.,.,.,.
COc1cccc(-c2nc(CS(=O)(=O)CC(=O)NCCN3CCOCC3)c(C)o2)c1,1,-1,i,-2,10,i,.,.,.,.
CC(=O)c1sc(NC(=O)COc2ccc(Cl)cc2C)nc1C,-3,-6,i,0,-15,i,.,.,.,.
CCN1C=C(Cc2ccc(F)cc2)C2=C(C1)C(c1ccc(F)cc1)C(C#N)=C(N)O2 (configuration not stated),-7,-1,25*,1,-14,i,i,i,-1.1,-6
COc1cccc(N=Nc2c(N)[nH]n3c(=O)cc(-c4ccccc4)nc23)c1,-3,-4,i,-1,21,i,.,.,.,.
CC(C)(C)c1ccc(C(=O)Nc2ccc(CN3CCS(=O)(=O)CC3)cc2)cc1,-1,7,25*,2,1,i,20%*,i,-0.88,-24
Cc1cc(=O)c2ccc(C(F)(F)F)cc2[nH]1,-7,-2,i,3,-4,i,.,.,.,.
Clc1ccc(CSC2=NCCCN2)cc1Cl,2,4,i,1,1,i,.,.,.,.
O=C(Cn1cc(C(F)(F)F)ccc1=O)N1CCc2ccccc21,2,2,.,1,8,i,.,.,.,.
CCn1c(SCC(=O)Nc2nc(-c3ccccc3)cs2)nnc1-c1ccccc1,-6,8,i,0,-11,i,.,.,.,.
CCNC(=O)NC(=O)C(C)OC(=O)[C@H](C)NS(=O)(=O)c1c(C)c(C)cc(C)c1C (some centres not stated),-1,6,i,-2,19,i,.,.,.,.
COCc1nnc(NS(=O)(=O)c2ccc(Cl)cc2)s1,-9,3,.,0,33,i,.,.,.,.
CCOc1ccc(S(=O)(=O)N2CCOCC2)cc1NC(=O)CSCc1c(C)noc1C,-12,-7,i,0,-4,i,.,.,.,.
COc1ccccc1NC(=O)Cc1ccc(-c2ccccc2)cc1,-10,-5,25*,1,9,i,i,i,-0.99,-10
CCCSc1nc(C)cc(C)c1S(=O)(=O)c1ccccc1C,-4,-4,100*,-2,20,i,i,i,-1.3,-4
Cc1ccc(N/C(N)=N/c2nc(C)cc(N3CCCCC3)n2)c(C)c1,4,-3,100*,8,-44,-6.3*,62%*,i,-0.92,-29
COc1cc2c(cc1NC(=O)CCCCCN1C(=O)CCC1=O)oc1ccccc12,-7,-1,25*,0,-4,i,i,i,-1.2,-8
CCOC(=O)c1oc2ccccc2c1NC(=O)c1cccc(OC)c1OC,5,3,i,-4,-13,i,.,.,.,.
S=C(NCC1CCCO1)N1CCN(c2nc(-c3ccccc3)cs2)CC1 (configuration not stated),0,-3,25*,-1,1,i,18%*,i,-1.4,-2
Cc1nnsc1NC(=O)OCc1ccc(Cl)cc1Cl,5,0,i,4,12,i,.,.,.,.
SMILES,RTF Ca sens inh,RTF Ca sens act,TMEM16A inh,CRFBP-R2 agonist,CRFBP-R2 block,TMEM16A act,TMEM16A reconf,TMEM16A Ca cntr,YFP-HEK293 quench,ClC-1 rat inh
CNC[C@@H](Cc1ccccc1)NC[C@@H](CC1CCCCC1)NCCCc1ccccc1,-26,0,i,9,-14,i,.,.,.,.
CN(C)S(=O)(=O)c1cccc(NC(=O)CSc2ncnc3ccccc23)c1,-28,3,25*,0,-5,i,i,i,-0.95,-10
CCOC(=O)c1sc2nccc(N(C)C)c2c1N=CNOCc1c(F)cccc1Cl,-1,-2,100*,3,12,i,i,i,-0.95,-4
O=C(Nc1ccc(Br)cc1)c1cccc(S(=O)(=O)Nc2cnc3ccccc3c2)c1,9,2,100*,0,-28,i,45%*,i,-1,-30
O=C(Nc1nc(-c2ccc(F)c(F)c2)cs1)c1ccc(OCC2CCCO2)cc1 (configuration not stated),-4,-1,25*,2,-25,i,i,i,-1.2,-7
C=CCOC(=O)C1=C(C)NC(C)=C(C(=O)OCC=C)C1c1ccco1,-1,6,i,-8,31,i,i,i,-0.96,-4
Clc1ccc(OCCSCc2nc3ccccc3[nH]2)cc1,3,-6,100*,2,6,i,20%*,i,-1.2,-4
Cc1ccc(OCc2nc(C#N)c(NCc3ccc4c(c3)OCO4)o2)cc1,-12,-6,25*,0,36,i,16%*,i,-1.1,-8
Cc1ccc(C(C)C)c(Oc2nnnn2-c2ccccc2)c1,3,3,25*,1,-4,i,26%*,i,-0.9,-8
CN(Cc1ccc(F)cc1)C(=O)c1cccc(S(=O)(=O)N2CCN(c3ccc(F)cc3)CC2)c1,-7,-9,25*,0,16,i,i,i,-1.4,-9
